The text below walks through data of PubChem BioAssay (NCATS).

Records with an inconclusive call do not appear. Values without a mark were called inactive. Active and inactive are the calls of the source. Unless noted, calls follow the shape of the dose curve; as a rule, active = well fitted inhibition curve with a large enough effect; inconclusive = small, poorly fitted or top-dose-only effect; inactive = no such curve, though single readings can be large or run the other way.

Experiment [1] can be described thus: qHTS for Inhibitors of the Functional Ribonucleoprotein Complex (vRNP) of Lassa (LASV) Arenavirus: LASV Primary Screen - GLuc reporter signal (AID 1347082; calls by dose curve; tested in HEK293 reporter line; also: series mostly up to about 57 µM; % is scaled to controls: 0 for no effect and ±100 for the full control effect; nearly all actives have a fitted effect of over 60% in size). For orientation: qHTS replaces the single test concentration by a dilution series.
The nature of experiment [2]: NS1 protein of Zika virus - qHTS assay to identify small molecule inhibitors in human HEK 293 cells (AID 1347053).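 Also: series mostly up to about 46 µM; plate controls were infected untreated cells for no effect and uninfected cells for full effect; nearly all actives have a fitted effect of over 55% in size.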 Summed up:
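Following 20 h seeding, HEK 293 cells took compound, then 1 h later ZIKV MR766 (MOI = 0.5). Incubation ran 24 h at 37 C before TR-FRET detection of NS1; a drop in signal indicates inhibition.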

Experiment [3] is described as follows: qHTS for Inhibitors of the Functional Ribonucleoprotein Complex (vRNP) of Lassa (LASV) Arenavirus: Viability assay - alamar blue signal for LASV Primary Screen (AID 1347083; calls by dose curve; tested in HEK293 reporter line; also: series mostly up to about 57 µM; % is scaled to controls: 0 for no effect and ±100 for the full control effect; nearly all actives have a fitted effect of over 80% in size).
The nature of experiment [4]: qHTS for Inhibitors of the Functional Ribonucleoprotein Complex (vRNP) of Lymphocytic Choriomeningitis Arenaviruses (LCMV): Viability assay - alamar blue signal for LCMV Primary Screen (AID 1347085; calls by dose curve; tested in HEK293 reporter line; also: series mostly up to about 57 µM; % is scaled to controls: 0 for no effect and ±100 for the full control effect; nearly all actives have a fitted effect of over 80% in size).

As for `O=c1[nH]c(=O)n([C@H]2C[C@H](O)[C@@H](CO)O2)cc1F`, the Potency entry in experiment [1] was “inactive”.

On to `CC(C(=O)c1ccccc1)N(C)C` (stereo unspecified), for which, in experiment [2], the result was inactive. For the same molecule, the Potency entry in experiment [1], in experiment [3] and in experiment [4] was “inactive” throughout.

As to `Nc1nc2ccc(OC(F)(F)F)cc2s1`, in experiment [1], the Potency entry was “inactive”.

As to `Cc1cccc(C)c1OCC(=O)N[C@@H](Cc1ccccc1)[C@@H](O)C[C@H](Cc1ccccc1)NC(=O)[C@H](C(C)C)N1CCCNC1=O`, the Potency entry in experiment [1] is “inactive”.

For the molecule `CC(C(=O)O)c1ccc2c(c1)CC(=O)c1ccccc1S2` (stereo unspecified), the Potency entry in experiment [1] and in experiment [3] was “inactive” in each case.

Take `CCCN(CCC)C(=O)Cc1c(-c2ccc(Cl)cc2)nc2ccc(Cl)cn12`: the molecule was classed as inactive in experiment [2]. The Potency entry in experiment [1], in experiment [3] and in experiment [4] was “inactive” each time.

On to `CC(Cc1ccccc1)N(C)Cc1ccco1` (stereo unspecified), for which the Potency result in experiment [1] and in experiment [3] was “inactive” each time.

On to `CN(C)C(=O)COC(=O)Cc1ccc(OC(=O)c2ccc(N=C(N)N)cc2)cc1`, for which, in experiment [1], the Potency entry is “inactive”.

Consider `C[C@]12Cc3cn[nH]c3C[C@@H]1CC[C@@H]1[C@@H]2CC[C@@]2(C)[C@H]1CC[C@]2(C)O`, for which, in experiment [2], the molecule was called inactive. Also, the Potency entry in experiment [1], in experiment [3] and in experiment [4] was “inactive” each time.

Turning to `N#C[C@H]1C[C@H]2C[C@@H]2N1C(=O)[C@@H](N)C12CC3CC(CC(O)(C3)C1)C2`, the Potency result in experiment [1] and in experiment [3] was “inactive” in each case.

For the molecule `Cc1nc2ccc(CN(C)c3ccc(C(=O)N[C@@H](CCC(=O)O)C(=O)O)s3)cc2c(=O)[nH]1`, the Potency result in experiment [1] was “inactive”.

`C[C@]12CC[C@H]3[C@@H](CCC4=CC(=O)CC[C@@H]43)[C@@H]1CC[C@@H]2OC(=O)CCc1ccco1`: the molecule was called inactive in experiment [2]. Besides, the Potency result in experiment [1], in experiment [3] and in experiment [4] was “inactive” in each case.

With `CCOc1ccc2nc3cc(N)ccc3c(N)c2c1`, the Potency result in experiment [1] was “inactive”.

As to `O=c1c(C2CC(c3ccc(-c4ccc(Br)cc4)cc3)Cc3ccccc32)c(O)sc2ccccc12` (stereo unspecified), in experiment [2], the outcome was inactive. The Potency entry in experiment [1], in experiment [3] and in experiment [4] was “inactive” throughout.

In the case of `CC(=O)C1CCOC1=O` (stereo unspecified), in experiment [2], the outcome was inactive. For the same molecule, the Potency result in experiment [1], in experiment [3] and in experiment [4] was “inactive” each time.

Consider `C[C@]12CC[C@H]3[C@@H](CCC4=CC(=O)CC[C@@H]43)[C@@H]1CC[C@@H]2OC(=O)CCC1CCCCC1`, for which the outcome in experiment [2] was inactive. Further, the Potency result in experiment [1], in experiment [3] and in experiment [4] was “inactive” throughout.

As to `CCc1cc2c(s1)-n1c(C)nnc1CN=C2c1ccccc1Cl`, the call in experiment [2] was inactive. Besides, the Potency entry in experiment [1], in experiment [3] and in experiment [4] was “inactive” throughout.

For the molecule `CCOC(=O)c1ccc(N)cc1`, the Potency entry in experiment [1] is “inactive”.

In the case of `O=c1[nH]c2ccccc2n1C1CCNCC1`, the call in experiment [2] was inactive. The Potency result in experiment [1], in experiment [3] and in experiment [4] was “inactive” each time.

As to `O=C(NCC1CCCCN1)c1cc(OCC(F)(F)F)ccc1OCC(F)(F)F` (stereo unspecified), the Potency result in experiment [1] is “inactive”.

Consider `CN1CCC[C@@H]1c1cccnc1`, for which the Potency result in experiment [1], in experiment [3] and in experiment [4] was “inactive” throughout.

For `Nc1ccc(C(=O)O)c(O)c1`, the Potency result in experiment [1], in experiment [3] and in experiment [4] was “inactive” each time.

On to `NS(=O)(=O)c1cc(Cl)c(Cl)c(S(N)(=O)=O)c1`, for which the Potency result in experiment [1], in experiment [3] and in experiment [4] was “inactive” throughout.

With `NC[C@H]1O[C@H](O[C@H]2[C@H](O[C@@H]3O[C@H](CO)[C@@H](O)[C@H]3O)C(O)[C@H](N)C[C@@H]2N)[C@H](N)[C@@H](O)[C@@H]1O` (stereo partly specified), in experiment [1], the activity change, negative = inhibition was -1.42% [at 11.5 µM]. Besides, the activity change, negative = reduced viability in experiment [3] was -0.396% [at 11.5 µM]. In addition, the activity change, negative = lower viability in experiment [4] was -0.301% [at 11.5 µM].

Turning to `CCCCCCCCCCC[C@@H](C[C@@H]1OC(=O)[C@H]1CCCCCC)OC(=O)[C@H](CC(C)C)NC=O`, the Potency result in experiment [1], in experiment [3] and in experiment [4] was “inactive” in each case.

`CC(COc1ccccc1)NN` (stereo unspecified): the Potency entry in experiment [1], in experiment [3] and in experiment [4] was “inactive” each time.

With `Cc1c(I)c(=O)n(-c2ccccc2)n1C`, the Potency entry in experiment [1], in experiment [3] and in experiment [4] was “inactive” in each case.

With `C/C(=N\O)[C@@H](C)NCC(C)(C)CN[C@H](C)/C(C)=N/O`, the Potency entry in experiment [1], in experiment [3] and in experiment [4] was “inactive” in each case.

For `CCCCCCCCCCCCCCCCOP(=O)([O-])OCC[N+](C)(C)C`, the Potency result in experiment [1], in experiment [3] and in experiment [4] was “inactive” throughout.

With `Cc1cccc(C(=O)O)c1O`, the Potency entry in experiment [1], in experiment [3] and in experiment [4] was “inactive” in each case.

As to `CCN1CCC[C@H]1CNC(=O)c1c(O)c(Cl)cc(Cl)c1OC`, the Potency result in experiment [1], in experiment [3] and in experiment [4] was “inactive” throughout.

With `COC(=O)c1ccc(O)cc1`, the Potency entry in experiment [1], in experiment [3] and in experiment [4] was “inactive” in each case.

Regarding `CC(=O)c1ccc(O)c(C(N)=O)c1`, the Potency result in experiment [1], in experiment [3] and in experiment [4] was “inactive” in each case.

Take `C[C@@H]1C[C@H]2[C@@H]3C[C@H](F)C4=CC(=O)C=C[C@]4(C)[C@@]3(F)[C@@H](O)C[C@]2(C)[C@@]1(O)C(=O)CO`: the Potency entry in experiment [1], in experiment [3] and in experiment [4] was “inactive” in each case.

In the case of `OC[C@H]1O[C@@H](Oc2ccc(O)cc2)[C@H](O)[C@@H](O)[C@@H]1O`, the Potency result in experiment [1], in experiment [3] and in experiment [4] was “inactive” throughout.

For `COP(=O)(OC)OC(c1ccc(Cl)cc1)P(=O)(OC)OC` (stereo unspecified), the Potency result in experiment [1], in experiment [3] and in experiment [4] was “inactive” each time.

With `Cc1ccc(S(=O)(=O)NC(=O)NC2CCCCC2)cc1`, the Potency entry in experiment [1], in experiment [3] and in experiment [4] was “inactive” in each case.
